Measured values taken from publication PMC7862700, “An all-to-all approach to the identification of sequence-specific readers for epigenetic DNA modifications on cytosine”.

Columns and labels:
Assay in all cases: DAPPL (digital affinity profiling via proximity ligation, sequencing); 10 mM Tris-HCl pH 7.5, 50 mM NaCl, 1 mM DTT, 4% glycerol, room temperature, 30 min; GST-TFs on glutathione beads, 16-mer random dsDNA library, 0.1% formaldehyde crosslink after washing; high values mean tight binding
FEV = molecular target: T1, FEV (Homo sapiens, UniProt Q99581 1-238); settings: protein: recombinant; tags: N-terminal GST; dsDNA, one strand shown
T1 sequence: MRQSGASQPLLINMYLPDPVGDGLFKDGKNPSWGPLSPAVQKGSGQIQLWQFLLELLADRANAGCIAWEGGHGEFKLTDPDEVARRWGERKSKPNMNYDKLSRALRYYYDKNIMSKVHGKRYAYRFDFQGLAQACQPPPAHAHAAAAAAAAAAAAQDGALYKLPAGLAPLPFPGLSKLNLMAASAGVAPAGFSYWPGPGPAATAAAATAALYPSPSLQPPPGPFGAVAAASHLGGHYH
Procedure, shortened: (§1)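 Human transcription factors carrying a GST fusion were produced in yeast, bound to glutathione beads, tagged with DNA barcodes and pooled together with a tag-only sample. Each pool was held with 200 nmole of a random double-stranded 16-mer DNA library in Tris/NaCl/DTT/glycerol buffer for 30 min at room temperature, then washed, crosslinked in 0.1% formaldehyde, proximity-ligated with BsaI/T4 ligase (1 h, 37 °C), PCR-amplified and sequenced on an Illumina NextSeq500. Binding signal is the read frequency of each hexamer for a given factor divided by its frequency in the tag-only sample.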

ETV5 = ETV5 (Homo sapiens, UniProt P41161 1-510); settings: protein: recombinant; tags: N-terminal GST; dsDNA, one strand shown
Sequence of ETV5 (P41161 whole entry): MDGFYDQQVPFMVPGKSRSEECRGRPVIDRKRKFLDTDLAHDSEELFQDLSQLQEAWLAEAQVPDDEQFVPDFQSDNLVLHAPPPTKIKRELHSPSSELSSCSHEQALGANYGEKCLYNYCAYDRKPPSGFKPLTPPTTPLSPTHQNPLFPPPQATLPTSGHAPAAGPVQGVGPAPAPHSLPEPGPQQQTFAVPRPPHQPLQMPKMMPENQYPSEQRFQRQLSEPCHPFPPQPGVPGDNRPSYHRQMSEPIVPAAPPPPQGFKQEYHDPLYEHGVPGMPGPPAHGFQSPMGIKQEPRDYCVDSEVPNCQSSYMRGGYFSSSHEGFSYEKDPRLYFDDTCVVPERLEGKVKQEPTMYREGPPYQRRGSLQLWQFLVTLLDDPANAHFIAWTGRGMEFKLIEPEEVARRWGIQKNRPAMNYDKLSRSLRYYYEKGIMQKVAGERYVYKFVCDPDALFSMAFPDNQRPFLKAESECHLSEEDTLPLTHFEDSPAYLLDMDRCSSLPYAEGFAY
Procedure, shortened: as §1

HSF1 = HSF1 (Homo sapiens, UniProt Q00613 1-529); settings: protein: recombinant; tags: N-terminal GST; chain copies: 3; dsDNA, one strand shown
Sequence of HSF1 (Q00613 whole entry): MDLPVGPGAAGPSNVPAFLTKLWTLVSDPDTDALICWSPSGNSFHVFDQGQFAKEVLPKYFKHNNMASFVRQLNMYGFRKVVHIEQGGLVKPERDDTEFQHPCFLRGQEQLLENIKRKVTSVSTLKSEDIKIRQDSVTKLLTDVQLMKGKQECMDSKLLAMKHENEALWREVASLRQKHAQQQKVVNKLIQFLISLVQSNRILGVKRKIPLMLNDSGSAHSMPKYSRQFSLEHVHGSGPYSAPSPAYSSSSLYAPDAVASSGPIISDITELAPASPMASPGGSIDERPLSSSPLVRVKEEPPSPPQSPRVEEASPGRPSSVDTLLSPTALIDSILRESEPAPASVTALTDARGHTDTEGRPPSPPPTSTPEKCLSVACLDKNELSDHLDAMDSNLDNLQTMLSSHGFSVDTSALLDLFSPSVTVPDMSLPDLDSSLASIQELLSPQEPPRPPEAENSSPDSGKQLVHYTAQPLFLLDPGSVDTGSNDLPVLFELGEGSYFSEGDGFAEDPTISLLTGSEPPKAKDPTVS
Procedure, shortened: as §1

SPIC = molecular target: T2, SPIC (Homo sapiens, UniProt Q8N5J4 1-248); settings: protein: recombinant; tags: N-terminal GST; dsDNA, one strand shown
T2 sequence: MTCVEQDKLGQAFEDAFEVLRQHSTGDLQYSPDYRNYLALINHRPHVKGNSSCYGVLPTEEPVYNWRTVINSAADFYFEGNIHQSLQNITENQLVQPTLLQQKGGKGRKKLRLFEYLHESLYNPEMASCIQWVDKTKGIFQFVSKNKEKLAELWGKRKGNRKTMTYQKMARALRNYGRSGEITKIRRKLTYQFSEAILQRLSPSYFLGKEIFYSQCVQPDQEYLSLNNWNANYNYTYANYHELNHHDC
Procedure, shortened: as §1

ELF4 = ELF4 (Homo sapiens, UniProt Q99607 1-663); settings: protein: recombinant; tags: N-terminal GST; dsDNA, one strand shown
Sequence of ELF4 (Q99607 whole entry): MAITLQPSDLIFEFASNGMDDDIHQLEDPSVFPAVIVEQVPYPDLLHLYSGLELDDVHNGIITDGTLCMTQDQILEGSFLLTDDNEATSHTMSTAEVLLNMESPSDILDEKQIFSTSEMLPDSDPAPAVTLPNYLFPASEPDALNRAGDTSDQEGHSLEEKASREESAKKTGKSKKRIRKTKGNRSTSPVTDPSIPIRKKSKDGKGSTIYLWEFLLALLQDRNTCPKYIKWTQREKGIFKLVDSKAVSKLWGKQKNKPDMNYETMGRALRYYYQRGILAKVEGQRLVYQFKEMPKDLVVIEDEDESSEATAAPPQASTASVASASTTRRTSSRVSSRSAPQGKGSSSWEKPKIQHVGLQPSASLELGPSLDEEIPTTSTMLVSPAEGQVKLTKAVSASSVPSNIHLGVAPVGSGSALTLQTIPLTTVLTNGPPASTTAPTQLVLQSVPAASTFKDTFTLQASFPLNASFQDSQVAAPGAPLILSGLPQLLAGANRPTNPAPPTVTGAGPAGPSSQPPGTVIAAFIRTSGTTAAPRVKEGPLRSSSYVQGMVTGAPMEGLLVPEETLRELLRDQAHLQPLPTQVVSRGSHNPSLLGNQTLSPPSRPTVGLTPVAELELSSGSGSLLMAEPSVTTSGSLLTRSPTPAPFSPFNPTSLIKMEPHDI
Procedure, shortened: as §1

ELK4 = molecular target: T3, ELK4 (Homo sapiens, UniProt P28324-2 1-405); settings: protein: recombinant; tags: N-terminal GST; dsDNA, one strand shown
T3 sequence: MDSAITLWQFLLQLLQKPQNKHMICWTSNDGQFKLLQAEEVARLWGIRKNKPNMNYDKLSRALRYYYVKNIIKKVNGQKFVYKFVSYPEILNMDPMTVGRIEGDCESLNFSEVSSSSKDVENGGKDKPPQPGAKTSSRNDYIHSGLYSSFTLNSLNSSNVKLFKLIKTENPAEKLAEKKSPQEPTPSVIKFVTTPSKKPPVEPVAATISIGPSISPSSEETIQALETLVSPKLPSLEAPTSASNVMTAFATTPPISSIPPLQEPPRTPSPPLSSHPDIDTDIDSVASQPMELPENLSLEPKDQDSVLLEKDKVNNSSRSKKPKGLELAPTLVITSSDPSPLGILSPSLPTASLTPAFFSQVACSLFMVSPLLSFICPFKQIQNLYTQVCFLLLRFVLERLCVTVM
Procedure, shortened: as §1

ETV2 = molecular target: T4, ETV2 (Homo sapiens, UniProt O00321 1-342); settings: protein: recombinant; tags: N-terminal GST; dsDNA, one strand shown
T4 sequence: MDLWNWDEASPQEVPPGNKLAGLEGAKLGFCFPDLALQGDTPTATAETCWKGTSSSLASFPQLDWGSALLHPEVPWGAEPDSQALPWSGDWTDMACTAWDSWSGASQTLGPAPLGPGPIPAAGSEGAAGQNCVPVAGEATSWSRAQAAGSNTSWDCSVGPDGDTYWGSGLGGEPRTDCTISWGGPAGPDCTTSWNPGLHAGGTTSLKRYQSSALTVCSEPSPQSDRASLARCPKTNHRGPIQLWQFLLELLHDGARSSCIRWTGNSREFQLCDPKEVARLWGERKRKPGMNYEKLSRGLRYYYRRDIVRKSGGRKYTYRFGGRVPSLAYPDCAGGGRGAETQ
Procedure, shortened: as §1

ELF3 = molecular target: T5, ELF3 (Homo sapiens, UniProt P78545 1-371); settings: protein: recombinant; tags: N-terminal GST; dsDNA, one strand shown
T5 sequence: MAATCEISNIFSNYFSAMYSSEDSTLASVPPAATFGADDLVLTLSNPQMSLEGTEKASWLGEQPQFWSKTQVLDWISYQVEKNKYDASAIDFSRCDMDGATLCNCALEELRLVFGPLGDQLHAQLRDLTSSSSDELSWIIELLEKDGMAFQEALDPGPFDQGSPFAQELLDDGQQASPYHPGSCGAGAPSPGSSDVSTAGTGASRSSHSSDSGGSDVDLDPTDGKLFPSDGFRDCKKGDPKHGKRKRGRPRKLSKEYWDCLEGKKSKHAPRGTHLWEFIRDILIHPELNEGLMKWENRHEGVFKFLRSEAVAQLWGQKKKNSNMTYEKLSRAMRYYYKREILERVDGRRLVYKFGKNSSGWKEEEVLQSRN
Procedure, shortened: as §1

CRX = CRX (Homo sapiens, UniProt O43186 1-299); settings: protein: recombinant; tags: N-terminal GST; dsDNA, one strand shown
Sequence of CRX (O43186 whole entry): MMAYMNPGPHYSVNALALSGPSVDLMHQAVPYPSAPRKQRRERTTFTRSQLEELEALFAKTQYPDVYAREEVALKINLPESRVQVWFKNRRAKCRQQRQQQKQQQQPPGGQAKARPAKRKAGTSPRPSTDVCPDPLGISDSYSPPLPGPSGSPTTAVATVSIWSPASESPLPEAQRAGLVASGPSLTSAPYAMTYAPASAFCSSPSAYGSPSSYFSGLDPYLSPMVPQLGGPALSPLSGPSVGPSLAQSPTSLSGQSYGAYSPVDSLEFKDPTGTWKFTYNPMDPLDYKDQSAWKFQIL
Procedure, shortened: as §1

ETV1 = ETV1 (Homo sapiens, UniProt P50549 1-477); settings: protein: recombinant; tags: N-terminal GST; dsDNA, one strand shown
Sequence of ETV1 (P50549 whole entry): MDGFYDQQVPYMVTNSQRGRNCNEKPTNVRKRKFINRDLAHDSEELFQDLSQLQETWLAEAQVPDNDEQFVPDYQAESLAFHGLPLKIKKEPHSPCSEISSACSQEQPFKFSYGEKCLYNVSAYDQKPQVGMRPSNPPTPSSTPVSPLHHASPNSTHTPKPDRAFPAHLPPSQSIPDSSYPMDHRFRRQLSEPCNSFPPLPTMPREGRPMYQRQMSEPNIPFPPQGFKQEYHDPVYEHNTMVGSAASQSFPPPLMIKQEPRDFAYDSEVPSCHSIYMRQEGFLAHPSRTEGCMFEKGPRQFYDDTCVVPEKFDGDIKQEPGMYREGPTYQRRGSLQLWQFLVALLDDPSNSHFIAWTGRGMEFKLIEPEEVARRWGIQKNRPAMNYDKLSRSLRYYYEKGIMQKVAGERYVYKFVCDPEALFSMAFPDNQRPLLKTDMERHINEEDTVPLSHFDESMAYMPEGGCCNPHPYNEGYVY
Procedure, shortened: as §1

ERF = molecular target: T6, ERF (Homo sapiens, UniProt P50548 1-548); settings: protein: recombinant; tags: N-terminal GST; dsDNA, one strand shown
T6 sequence: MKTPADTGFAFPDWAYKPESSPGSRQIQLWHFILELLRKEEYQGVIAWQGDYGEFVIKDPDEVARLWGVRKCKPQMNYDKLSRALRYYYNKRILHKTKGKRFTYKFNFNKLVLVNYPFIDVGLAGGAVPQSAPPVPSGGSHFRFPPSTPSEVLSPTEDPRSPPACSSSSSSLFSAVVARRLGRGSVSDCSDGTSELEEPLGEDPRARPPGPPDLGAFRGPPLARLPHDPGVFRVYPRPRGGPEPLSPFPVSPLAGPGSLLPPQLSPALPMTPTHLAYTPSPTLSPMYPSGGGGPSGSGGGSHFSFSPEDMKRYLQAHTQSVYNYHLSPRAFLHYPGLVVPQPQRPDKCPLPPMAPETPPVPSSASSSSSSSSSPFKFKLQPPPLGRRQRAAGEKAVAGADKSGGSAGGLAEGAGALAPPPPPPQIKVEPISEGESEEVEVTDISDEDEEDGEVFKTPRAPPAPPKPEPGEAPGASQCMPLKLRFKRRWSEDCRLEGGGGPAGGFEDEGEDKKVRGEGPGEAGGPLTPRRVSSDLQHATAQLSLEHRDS
Procedure, shortened: as §1

ETV3L = molecular target: T7, ETV3L (Homo sapiens, UniProt Q6ZN32 1-361); settings: protein: recombinant; tags: N-terminal GST; dsDNA, one strand shown
T7 sequence: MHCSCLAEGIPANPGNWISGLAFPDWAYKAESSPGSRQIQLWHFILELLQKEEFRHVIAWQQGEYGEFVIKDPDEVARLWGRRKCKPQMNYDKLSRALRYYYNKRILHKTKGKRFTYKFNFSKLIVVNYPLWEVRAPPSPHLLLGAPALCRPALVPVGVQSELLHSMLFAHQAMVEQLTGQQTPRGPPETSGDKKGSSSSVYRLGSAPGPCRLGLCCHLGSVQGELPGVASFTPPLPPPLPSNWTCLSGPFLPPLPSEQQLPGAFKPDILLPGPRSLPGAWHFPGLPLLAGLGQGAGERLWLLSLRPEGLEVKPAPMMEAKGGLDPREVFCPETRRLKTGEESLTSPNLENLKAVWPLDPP
Procedure, shortened: as §1

ETS2 = molecular target: T8, ETS2 (Homo sapiens, UniProt P15036 1-469); settings: protein: recombinant; tags: N-terminal GST; dsDNA, one strand shown
T8 sequence: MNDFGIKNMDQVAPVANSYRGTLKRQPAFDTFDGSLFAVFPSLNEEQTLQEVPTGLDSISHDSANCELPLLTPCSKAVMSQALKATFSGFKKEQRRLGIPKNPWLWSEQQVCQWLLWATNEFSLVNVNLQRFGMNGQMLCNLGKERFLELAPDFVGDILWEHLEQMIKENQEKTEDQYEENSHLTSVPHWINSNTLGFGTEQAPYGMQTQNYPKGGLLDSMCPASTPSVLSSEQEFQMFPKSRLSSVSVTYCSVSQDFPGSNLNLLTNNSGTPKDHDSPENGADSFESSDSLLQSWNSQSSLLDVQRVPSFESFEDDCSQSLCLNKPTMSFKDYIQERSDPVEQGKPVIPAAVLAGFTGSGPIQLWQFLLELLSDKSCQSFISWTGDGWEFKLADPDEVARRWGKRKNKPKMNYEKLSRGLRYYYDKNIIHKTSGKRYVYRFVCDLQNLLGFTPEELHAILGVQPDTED
Procedure, shortened: as §1

SPDEF = molecular target: T9, SPDEF (Homo sapiens, UniProt O95238 1-335); settings: protein: recombinant; tags: N-terminal GST; dsDNA, one strand shown
T9 sequence: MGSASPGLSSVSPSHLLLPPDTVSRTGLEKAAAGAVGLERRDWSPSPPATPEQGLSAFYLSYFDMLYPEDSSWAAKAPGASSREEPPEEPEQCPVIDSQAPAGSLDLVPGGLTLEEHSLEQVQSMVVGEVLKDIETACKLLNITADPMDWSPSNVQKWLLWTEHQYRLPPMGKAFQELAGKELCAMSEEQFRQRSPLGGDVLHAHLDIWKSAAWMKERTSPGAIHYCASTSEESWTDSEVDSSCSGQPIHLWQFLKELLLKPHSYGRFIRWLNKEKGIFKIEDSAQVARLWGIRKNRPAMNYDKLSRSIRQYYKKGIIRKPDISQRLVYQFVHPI
Procedure, shortened: as §1

ETV7 = molecular target: T10, ETV7 (Homo sapiens, UniProt Q9Y603 1-341); settings: protein: recombinant; tags: N-terminal GST; dsDNA, one strand shown
T10 sequence: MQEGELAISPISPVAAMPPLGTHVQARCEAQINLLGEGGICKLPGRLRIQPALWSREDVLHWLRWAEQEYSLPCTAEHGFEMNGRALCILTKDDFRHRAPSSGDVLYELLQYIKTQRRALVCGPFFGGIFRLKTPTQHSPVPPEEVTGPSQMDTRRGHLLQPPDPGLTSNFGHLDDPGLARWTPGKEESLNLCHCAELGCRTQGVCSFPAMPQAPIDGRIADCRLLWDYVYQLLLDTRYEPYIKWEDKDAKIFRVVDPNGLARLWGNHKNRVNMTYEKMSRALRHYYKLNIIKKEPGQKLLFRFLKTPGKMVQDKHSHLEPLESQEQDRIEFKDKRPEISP
Procedure, shortened: as §1

ELF5 = molecular target: T11, ELF5 (Homo sapiens, UniProt Q9UKW6-2 1-255); settings: protein: recombinant; tags: N-terminal GST; dsDNA, one strand shown
T11 sequence: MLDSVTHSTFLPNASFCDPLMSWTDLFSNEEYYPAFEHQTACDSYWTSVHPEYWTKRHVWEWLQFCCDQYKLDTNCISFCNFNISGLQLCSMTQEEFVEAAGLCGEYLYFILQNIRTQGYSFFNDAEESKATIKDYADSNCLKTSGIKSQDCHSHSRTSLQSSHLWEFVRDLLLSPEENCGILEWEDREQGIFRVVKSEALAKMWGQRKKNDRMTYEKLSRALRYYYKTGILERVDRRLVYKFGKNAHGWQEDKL
Procedure, shortened: as §1

ETV3 = molecular target: T12, ETV3 (Homo sapiens, UniProt P41162-2 1-143); settings: protein: recombinant; tags: N-terminal GST; dsDNA, one strand shown
T12 sequence: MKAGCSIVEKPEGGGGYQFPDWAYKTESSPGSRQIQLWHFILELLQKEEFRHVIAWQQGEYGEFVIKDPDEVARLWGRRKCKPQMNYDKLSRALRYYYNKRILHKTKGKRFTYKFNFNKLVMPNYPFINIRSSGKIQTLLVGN
Procedure, shortened: as §1

ETV6 = ETV6 (Homo sapiens, UniProt P41212 1-452); settings: protein: recombinant; tags: N-terminal GST; dsDNA, one strand shown
Sequence of ETV6 (P41212 whole entry): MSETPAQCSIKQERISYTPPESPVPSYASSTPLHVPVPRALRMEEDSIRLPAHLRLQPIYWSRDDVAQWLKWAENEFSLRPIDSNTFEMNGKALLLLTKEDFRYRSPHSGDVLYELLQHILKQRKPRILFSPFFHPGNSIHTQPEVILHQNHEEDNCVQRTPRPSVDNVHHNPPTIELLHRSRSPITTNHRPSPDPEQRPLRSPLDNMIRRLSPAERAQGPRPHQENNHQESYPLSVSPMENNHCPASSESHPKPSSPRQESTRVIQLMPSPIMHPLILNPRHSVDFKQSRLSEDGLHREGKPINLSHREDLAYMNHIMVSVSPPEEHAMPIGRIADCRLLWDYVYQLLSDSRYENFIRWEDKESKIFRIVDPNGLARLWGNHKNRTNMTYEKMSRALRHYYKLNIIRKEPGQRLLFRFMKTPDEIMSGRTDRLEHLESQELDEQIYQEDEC
Procedure, shortened: as §1

ATTGAC
binding signal (FEV): 1.18 fold enrichment (6-mer frequency, TF over GST control) | binding signal (ETV5): 1.17 fold enrichment (6-mer frequency, TF over GST control) | binding signal (HSF1): 1.01 fold enrichment (6-mer frequency, TF over GST control) | binding signal (SPIC): 1.11 fold enrichment (6-mer frequency, TF over GST control) | binding signal (ELF4): 1.15 fold enrichment (6-mer frequency, TF over GST control) | binding signal (ELK4): 1.34 fold enrichment (6-mer frequency, TF over GST control) | binding signal (ETV2): 1.38 fold enrichment (6-mer frequency, TF over GST control) | binding signal (ELF3): 1.19 fold enrichment (6-mer frequency, TF over GST control) | binding signal (CRX): 1.11 fold enrichment (6-mer frequency, TF over GST control) | binding signal (ETV1): 1.1 fold enrichment (6-mer frequency, TF over GST control) | binding signal (ERF): 1.24 fold enrichment (6-mer frequency, TF over GST control) | binding signal (ETV3L): 1.26 fold enrichment (6-mer frequency, TF over GST control) | binding signal (ETS2): 1.36 fold enrichment (6-mer frequency, TF over GST control) | binding signal (SPDEF): 1.12 fold enrichment (6-mer frequency, TF over GST control) | binding signal (ETV7): 1.25 fold enrichment (6-mer frequency, TF over GST control) | binding signal (ELF5): 1.19 fold enrichment (6-mer frequency, TF over GST control) | binding signal (ETV3): 1.21 fold enrichment (6-mer frequency, TF over GST control) | binding signal (ETV6): 1.23 fold enrichment (6-mer frequency, TF over GST control)
